Source: PubChem BioAssay (EPA / NIEHS)
Results filed as inconclusive are left out. Calls of active or inactive are those of the source. The calls were made as follows, unless noted: active = hit-call score of the fitted dose curve at least 0.9, where 1 is the maximum; inconclusive = response in the unintended direction; inactive = score below 0.9.

Columns and labels:
[1] = ATG_TCF_b_cat_CIS: Attagene CIS-FACTORIAL HepG2 Assay for human T-Cell-Factor with beta-catenin (TCF/b-cat) (AID 2282965; active = hit-call score of the fitted dose curve at least 0.9, where 1 is the maximum; inactive = score below 0.9); details: HepG2 TCF/beta-catenin cis-reporter transcription, actives raise or lower the signal
Outline: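 Endogenous TCF/LEF activity read as reporter transcript level via RT-PCR and capillary electrophoresis fluorescence in transfected HepG2, 24 h exposure; gain or loss of signal fitted against DMSO controls.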

[2] = ATG_TAL_CIS: Attagene CIS-FACTORIAL HepG2 Assay for human TAL Basal Promoter (AID 2282966; active = hit-call score of the fitted dose curve at least 0.9, where 1 is the maximum; inactive = score below 0.9;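 also: background control endpoint measuring basal TAL promoter reporter mRNA not a specific factor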); details: HepG2 Attagene cis-factorial TAL promoter reporter; actives raise or lower the signal
Outline: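 Fluorescence of labelled reporter cDNA fragments, resolved by capillary electrophoresis, gave the readout. Human HepG2 liver cells carried transiently transfected cis-element reporter units and were treated for 24 hours; activity was fitted bidirectionally against DMSO.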

[3] = ATG_TGFb_CIS: Attagene CIS-FACTORIAL HepG2 Assay for human Transforming Growth Factor (TGF) (AID 2282967; active = hit-call score of the fitted dose curve at least 0.9, where 1 is the maximum; inactive = score below 0.9); details: HepG2 Attagene CIS TGFb reporter, mRNA transcription; actives raise or lower the signal
Outline: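 Cells were dosed for 24 hours, after which total RNA was reverse-transcribed and reporter sequences amplified, labeled and sized by capillary electrophoresis. Activity was fitted in both directions against DMSO.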

[4] = ATG_VDRE_CIS: Attagene CIS-FACTORIAL HepG2 Assay for human Vitamin D Receptor Element (VDRE) (AID 2282968; active = hit-call score of the fitted dose curve at least 0.9, where 1 is the maximum; inactive = score below 0.9); details: HepG2 VDRE cis-reporter transcription, actives raise or lower the signal
Outline: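 Reporter mRNA induction, quantified by capillary electrophoresis of fluorescently labelled RT-PCR products, was read 24 h after dosing HepG2 cells carrying transiently transfected cis-regulated reporter units; gain or loss relative to DMSO.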

[5] = target: Estrogen receptor (Homo sapiens) (UniProt P03372); test: ATG_ERa_TRANS: Attagene TRANS-FACTORIAL HepG2 Assay for human Estrogen Receptor alpha (ERa) (AID 2282970); details: HepG2 Attagene TRANS ERa GAL4 reporter, mRNA
Outline: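 Human liver HepG2, transient transfection of multiple GAL4-UAS reporter units; TRANS format (exogenous NR-Gal4 chimera). 24 h dosing. Readout: reporter mRNA, RT-PCR, 6-FAM primer extension, HpaI digest, capillary electrophoresis. Positive direction vs DMSO.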

[6] = target: X-box-binding protein 1 (Homo sapiens) (UniProt P17861); test: ATG_Xbp1_CIS: Attagene CIS-FACTORIAL HepG2 Assay for human X-box Binding Protein 1 (XBP1) (AID 2282972; active = hit-call score of the fitted dose curve at least 0.9, where 1 is the maximum; inactive = score below 0.9); details: HepG2 XBP1 cis-element reporter, Attagene multiplex; actives raise or lower the signal
Chain of X-box-binding protein 1 (Homo sapiens) (P17861 whole entry, looked up): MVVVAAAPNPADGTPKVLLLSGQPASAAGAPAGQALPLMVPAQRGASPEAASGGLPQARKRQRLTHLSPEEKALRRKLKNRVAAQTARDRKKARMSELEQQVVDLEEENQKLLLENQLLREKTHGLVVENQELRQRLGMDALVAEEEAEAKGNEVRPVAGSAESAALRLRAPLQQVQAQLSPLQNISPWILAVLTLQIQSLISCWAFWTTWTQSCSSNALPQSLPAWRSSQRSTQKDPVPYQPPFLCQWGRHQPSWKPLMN
Outline: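 After a 24-hour chemical exposure of HepG2 cells carrying cis-regulated reporters, reporter mRNA levels are assessed. Quantification uses RT-PCR, 6-FAM labelling and capillary electrophoresis. Gain- or loss-of-signal is fitted against DMSO.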

[7] = ATG_M_19_TRANS: Attagene TRANS-FACTORIAL HepG2 Assay for M19 Transcription Factor (Internal Marker) (AID 2282974); details: HepG2 Attagene TRANS-FACTORIAL M19 internal marker reporter
Outline: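 HepG2 cells transiently transfected with multiple GAL4-UAS reporter transcription units were exposed to chemicals for 24 h. Reporter mRNA was read by RT-PCR, 6-FAM primer extension, HpaI digestion and capillary electrophoresis; gain of signal fitted relative to DMSO.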

[8] = ATG_GAL4_TRANS: Attagene TRANS-FACTORIAL HepG2 Assay for GAL4 (Internal Marker) (AID 2282976); details: HepG2 Attagene TRANS GAL4 internal marker reporter
Outline: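 First, HepG2 cells were transfected with reporter units under GAL4-UAS control. Next, they were treated with chemical for 24 h. Finally, RNA was reverse-transcribed, PCR-amplified, FAM-labelled and resolved by capillary electrophoresis, with induction scored against DMSO.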

[9] = target: Oxysterols receptor LXR-alpha (Homo sapiens) (UniProt Q13133); test: ATG_LXRa_TRANS: Attagene TRANS-FACTORIAL HepG2 Assay for human Liver X Receptor alpha (LXRa) (AID 2282980); details: HepG2 Attagene TRANS reporter, LXRa transactivation
Chain of Oxysterols receptor LXR-alpha (Homo sapiens) (Q13133 whole entry, looked up, the tested form may be a part): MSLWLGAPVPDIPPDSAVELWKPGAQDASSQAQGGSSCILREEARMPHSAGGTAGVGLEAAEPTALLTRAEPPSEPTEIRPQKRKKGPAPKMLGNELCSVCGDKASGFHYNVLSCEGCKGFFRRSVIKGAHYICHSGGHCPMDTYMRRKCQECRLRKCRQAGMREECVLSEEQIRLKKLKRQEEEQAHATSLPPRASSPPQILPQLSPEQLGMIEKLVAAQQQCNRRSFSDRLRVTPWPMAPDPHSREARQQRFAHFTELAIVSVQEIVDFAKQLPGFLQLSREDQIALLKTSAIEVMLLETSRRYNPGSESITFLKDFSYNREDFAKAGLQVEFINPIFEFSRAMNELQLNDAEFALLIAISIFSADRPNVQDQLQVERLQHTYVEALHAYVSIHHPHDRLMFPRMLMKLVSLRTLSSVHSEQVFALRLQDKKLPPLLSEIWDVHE
Outline: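 Transfect HepG2 with GAL4-UAS multiplex reporter constructs (TRANS format, chimeric receptor-GAL4); treat 24 h; extract RNA, reverse-transcribe, PCR-amplify, FAM-label, HpaI-digest; resolve fragments by capillary electrophoresis. Upward response vs DMSO.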

[10] = ATG_M_32_TRANS: Attagene TRANS-FACTORIAL HepG2 Assay for M32 Transcription Factor (Internal Marker) (AID 2282984); details: HepG2 Attagene TRANS M32 internal marker reporter;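 also: transcript level of a background control reporter unit measured by RT-PCR and capillary electrophoresis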
Outline: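 Measures reporter mRNA induction in human HepG2 liver cells after 24 h chemical treatment. Transcripts from transiently transfected GAL4-UAS reporter units are amplified, fluorescently labelled and sized by capillary electrophoresis; gain of signal relative to DMSO.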

[11] = target: Transcriptional activator Myb (Homo sapiens) (UniProt P10242); test: ATG_Myb_CIS: Attagene CIS-FACTORIAL HepG2 Assay for human Myeloblastosis (Myb) Proto-Oncogene Transcription Factor (AID 2282986; active = hit-call score of the fitted dose curve at least 0.9, where 1 is the maximum; inactive = score below 0.9); details: HepG2 Attagene CIS-FACTORIAL Myb reporter transcription; actives raise or lower the signal
Chain of Transcriptional activator Myb (Homo sapiens) (P10242 whole entry, looked up): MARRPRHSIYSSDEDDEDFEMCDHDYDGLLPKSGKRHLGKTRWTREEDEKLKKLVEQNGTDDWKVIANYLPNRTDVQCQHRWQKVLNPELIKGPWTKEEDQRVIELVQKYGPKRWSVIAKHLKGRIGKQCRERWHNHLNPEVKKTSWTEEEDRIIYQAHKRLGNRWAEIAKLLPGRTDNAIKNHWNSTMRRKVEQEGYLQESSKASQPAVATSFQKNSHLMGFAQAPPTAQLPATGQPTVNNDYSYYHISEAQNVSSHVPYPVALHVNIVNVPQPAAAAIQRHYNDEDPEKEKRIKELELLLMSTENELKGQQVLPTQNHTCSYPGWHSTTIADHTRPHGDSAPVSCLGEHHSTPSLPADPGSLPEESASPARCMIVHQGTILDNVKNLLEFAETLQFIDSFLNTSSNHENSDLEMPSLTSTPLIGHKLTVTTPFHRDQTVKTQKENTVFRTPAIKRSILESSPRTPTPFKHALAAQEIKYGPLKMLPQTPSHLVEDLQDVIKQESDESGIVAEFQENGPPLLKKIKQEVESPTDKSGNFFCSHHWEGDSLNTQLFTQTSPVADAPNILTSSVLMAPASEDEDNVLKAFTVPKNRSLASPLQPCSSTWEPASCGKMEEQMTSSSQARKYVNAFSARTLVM
Outline: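 HepG2 cells were transiently transfected with cis-regulated multiple reporter transcription units reflecting endogenous Myb activity, then exposed to compound for 24 hours. Reporter mRNA was measured by RT-PCR with capillary electrophoresis; bidirectional fitting versus DMSO baseline.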

[12] = target: Oxysterols receptor LXR-beta (Homo sapiens) (UniProt P55055); test: ATG_LXRb_TRANS: Attagene TRANS-FACTORIAL HepG2 Assay for human Liver X Receptor beta (LXRb) (AID 2282981); details: HepG2 Attagene TRANS GAL4-LXRb reporter, mRNA
Chain of Oxysterols receptor LXR-beta (Homo sapiens) (P55055 whole entry, looked up, the tested form may be a part): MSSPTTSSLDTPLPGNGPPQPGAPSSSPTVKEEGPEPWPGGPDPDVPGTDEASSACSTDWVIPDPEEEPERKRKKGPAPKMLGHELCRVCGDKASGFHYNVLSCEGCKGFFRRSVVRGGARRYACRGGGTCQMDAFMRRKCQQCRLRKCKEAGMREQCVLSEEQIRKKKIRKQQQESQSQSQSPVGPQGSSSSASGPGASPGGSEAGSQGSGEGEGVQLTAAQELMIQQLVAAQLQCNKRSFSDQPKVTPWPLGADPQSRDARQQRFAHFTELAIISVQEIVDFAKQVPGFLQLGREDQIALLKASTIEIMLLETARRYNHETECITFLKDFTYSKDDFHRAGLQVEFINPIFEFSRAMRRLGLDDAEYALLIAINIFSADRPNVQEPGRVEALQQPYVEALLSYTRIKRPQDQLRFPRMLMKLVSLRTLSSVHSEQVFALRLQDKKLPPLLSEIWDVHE
Outline: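 Transient transfection HepG2 (multiplexed RTUs, GAL4-UAS); NR-Gal4 chimera; 24 h exposure; RNA → RT-PCR → 6-FAM primer extension → HpaI → CE; increase vs DMSO.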

[13] = ATG_M_06_TRANS: Attagene TRANS-FACTORIAL HepG2 Assay for M06 Transcription Factor (Internal Marker) (AID 2282983); details: HepG2 Attagene TRANS M06 internal marker reporter
Outline: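 Transfect HepG2 with MRTUs → dose compounds 24 h → isolate RNA, oligo(dT) RT → PCR with reporter primers → 6-FAM primer extension → HpaI digest → CE fragment analysis. Positive direction vs DMSO.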

[14] = target: Glucocorticoid receptor (Homo sapiens) (UniProt P04150); test: ATG_GR_TRANS: Attagene TRANS-FACTORIAL HepG2 Assay for human Glucocorticoid Receptor (GR) (AID 2282978); details: HepG2 Attagene TRANS GR reporter, mRNA transcription;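 also: activators score as hits since higher reporter transcript over DMSO is fitted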
Chain of Glucocorticoid receptor (Homo sapiens) (P04150 whole entry, looked up, the tested form may be a part): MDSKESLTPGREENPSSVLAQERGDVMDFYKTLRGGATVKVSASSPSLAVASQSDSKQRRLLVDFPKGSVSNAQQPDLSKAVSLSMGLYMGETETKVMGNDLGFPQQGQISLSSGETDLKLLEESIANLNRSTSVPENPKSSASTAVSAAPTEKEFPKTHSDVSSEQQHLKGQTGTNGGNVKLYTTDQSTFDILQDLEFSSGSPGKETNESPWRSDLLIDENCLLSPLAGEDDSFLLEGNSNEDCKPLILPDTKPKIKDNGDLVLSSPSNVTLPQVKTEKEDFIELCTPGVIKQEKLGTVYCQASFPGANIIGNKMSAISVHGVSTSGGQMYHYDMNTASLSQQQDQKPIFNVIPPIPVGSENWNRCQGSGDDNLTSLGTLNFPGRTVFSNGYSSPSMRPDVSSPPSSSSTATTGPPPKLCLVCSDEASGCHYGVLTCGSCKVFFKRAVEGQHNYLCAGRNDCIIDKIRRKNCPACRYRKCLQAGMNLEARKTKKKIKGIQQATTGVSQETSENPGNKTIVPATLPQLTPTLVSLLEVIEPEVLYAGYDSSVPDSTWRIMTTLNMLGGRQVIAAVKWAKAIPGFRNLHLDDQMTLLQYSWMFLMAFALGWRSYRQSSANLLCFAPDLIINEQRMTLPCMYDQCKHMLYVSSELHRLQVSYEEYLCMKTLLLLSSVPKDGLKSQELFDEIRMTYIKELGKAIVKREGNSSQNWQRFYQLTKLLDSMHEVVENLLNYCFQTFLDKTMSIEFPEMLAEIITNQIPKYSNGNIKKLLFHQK
Outline: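 HepG2 cells transiently transfected with multiplexed reporter units in which chimeric NR-GAL4 proteins drive GAL4-UAS reporters; 24 h compound exposure. Reporter mRNA measured by RT-PCR, 6-FAM labelling, HpaI digestion and capillary electrophoresis; gain-of-signal fitted versus DMSO.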

[15] = target: Hepatocyte nuclear factor 4-alpha (Homo sapiens) (UniProt P41235); test: ATG_HNF4a_TRANS: Attagene TRANS-FACTORIAL HepG2 Assay for human Hepatocyte Nuclear Factor 4 alpha (HNF4a) (AID 2282982); details: HepG2 HNF4a transactivation reporter, mRNA readout
Chain of Hepatocyte nuclear factor 4-alpha (Homo sapiens) (P41235 whole entry, looked up, the tested form may be a part): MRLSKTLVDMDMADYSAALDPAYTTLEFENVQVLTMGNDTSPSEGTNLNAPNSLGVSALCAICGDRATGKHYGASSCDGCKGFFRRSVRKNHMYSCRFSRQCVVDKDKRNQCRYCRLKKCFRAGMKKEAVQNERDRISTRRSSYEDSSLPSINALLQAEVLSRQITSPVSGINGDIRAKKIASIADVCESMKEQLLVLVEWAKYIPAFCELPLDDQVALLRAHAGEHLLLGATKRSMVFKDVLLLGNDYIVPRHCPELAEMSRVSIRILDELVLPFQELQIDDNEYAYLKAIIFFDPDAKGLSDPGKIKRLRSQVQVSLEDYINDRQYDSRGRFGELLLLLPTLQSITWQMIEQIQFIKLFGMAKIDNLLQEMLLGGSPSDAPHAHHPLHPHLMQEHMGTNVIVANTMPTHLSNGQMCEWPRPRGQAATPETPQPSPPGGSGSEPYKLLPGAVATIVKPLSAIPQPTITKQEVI
Outline: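 Readout is fluorescent reporter-transcript fragments resolved by capillary electrophoresis after RT-PCR from HepG2 cells dosed for 24 h. Cells carried transfected GAL4-UAS reporter constructs measuring exogenous NR-GAL4 chimera activity; DMSO served as baseline.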

[16] = target: Steroid hormone receptor ERR1 (Homo sapiens) (UniProt P11474); test: ATG_ERRa_TRANS: Attagene TRANS-FACTORIAL HepG2 Assay for human Estrogen-Related Receptor alpha (ERRa) (AID 2282971); details: HepG2 Attagene TRANS reporter, ERRa transactivation
Chain of Steroid hormone receptor ERR1 (Homo sapiens) (P11474 whole entry, looked up, the tested form may be a part): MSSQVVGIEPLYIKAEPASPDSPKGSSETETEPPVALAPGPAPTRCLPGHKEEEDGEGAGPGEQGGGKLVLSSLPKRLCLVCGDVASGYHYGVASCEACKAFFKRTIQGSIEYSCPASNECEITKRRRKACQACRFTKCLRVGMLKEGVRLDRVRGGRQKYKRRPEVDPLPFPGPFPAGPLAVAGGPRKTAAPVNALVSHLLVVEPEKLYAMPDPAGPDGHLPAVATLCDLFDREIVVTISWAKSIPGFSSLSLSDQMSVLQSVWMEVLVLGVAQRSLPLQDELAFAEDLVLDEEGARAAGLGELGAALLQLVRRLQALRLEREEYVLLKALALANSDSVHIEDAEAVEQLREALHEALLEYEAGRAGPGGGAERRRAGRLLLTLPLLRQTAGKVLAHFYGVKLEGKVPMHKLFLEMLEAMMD
Outline: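 Reporter transcript induction was quantified by RT-PCR and capillary electrophoresis of FAM-labelled, HpaI-cut products after 24 h treatment of HepG2 cells carrying transiently transfected GAL4-UAS reporter units and an exogenous ERRa-Gal4 fusion; activity scored as increase over DMSO.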

[17] = target: Nuclear receptor subfamily 4 group A member 2 (Homo sapiens) (UniProt P43354); test: ATG_NURR1_TRANS: Attagene TRANS-FACTORIAL HepG2 Assay for human Nuclear Receptor Related Protein 1 (NURR1) (AID 2282985); details: HepG2 Attagene TRANS reporter, mRNA readout
Chain of Nuclear receptor subfamily 4 group A member 2 (Homo sapiens) (P43354 whole entry, looked up, the tested form may be a part): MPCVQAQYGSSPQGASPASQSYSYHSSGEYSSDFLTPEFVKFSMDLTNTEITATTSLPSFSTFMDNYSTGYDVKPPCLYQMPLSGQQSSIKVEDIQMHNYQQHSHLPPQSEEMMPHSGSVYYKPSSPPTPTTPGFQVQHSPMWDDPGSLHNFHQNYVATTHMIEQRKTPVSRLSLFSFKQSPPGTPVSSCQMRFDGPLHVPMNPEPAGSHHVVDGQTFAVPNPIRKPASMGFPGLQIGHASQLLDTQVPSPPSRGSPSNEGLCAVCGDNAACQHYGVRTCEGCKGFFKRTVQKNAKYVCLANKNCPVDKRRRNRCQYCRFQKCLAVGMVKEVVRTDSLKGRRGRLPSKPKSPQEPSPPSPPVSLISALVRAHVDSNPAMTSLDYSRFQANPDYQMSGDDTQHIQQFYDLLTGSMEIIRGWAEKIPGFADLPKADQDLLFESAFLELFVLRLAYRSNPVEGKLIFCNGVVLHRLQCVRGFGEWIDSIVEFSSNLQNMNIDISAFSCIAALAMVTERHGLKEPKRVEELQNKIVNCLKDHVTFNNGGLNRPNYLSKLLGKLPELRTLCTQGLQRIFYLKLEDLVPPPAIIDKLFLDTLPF
Outline: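 Transient transfection of HepG2, human liver cells, with multiple GAL4-UAS reporter transcription units. Cells dosed 24 h, RNA isolated, reverse-transcribed, PCR-amplified, FAM-labelled, HpaI-digested, sized by capillary electrophoresis. DMSO served as negative control.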

[18] = target: Nuclear receptor subfamily 1 group I member 3 (Homo sapiens) (UniProt Q14994); test: ATG_CAR_TRANS: Attagene TRANS-FACTORIAL HepG2 Assay for human Constitutive Androstane Receptor (CAR) (AID 2282969); details: HepG2 Attagene TRANS-FACTORIAL CAR reporter;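 also: activators raise reporter mRNA above DMSO so AC50 marks induction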
Chain of Nuclear receptor subfamily 1 group I member 3 (Homo sapiens) (Q14994 whole entry, looked up, the tested form may be a part): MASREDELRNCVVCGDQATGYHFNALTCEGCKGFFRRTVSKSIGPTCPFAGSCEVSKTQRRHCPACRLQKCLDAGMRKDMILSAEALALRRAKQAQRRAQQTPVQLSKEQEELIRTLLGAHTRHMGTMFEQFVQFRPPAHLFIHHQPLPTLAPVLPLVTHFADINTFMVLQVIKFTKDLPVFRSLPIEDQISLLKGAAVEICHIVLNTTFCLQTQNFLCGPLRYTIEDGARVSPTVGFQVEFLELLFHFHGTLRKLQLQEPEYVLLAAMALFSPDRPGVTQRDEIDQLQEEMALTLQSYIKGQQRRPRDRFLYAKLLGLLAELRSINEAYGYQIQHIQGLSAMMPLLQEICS
Outline: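 Readout is reporter mRNA induction, quantified by fluorescent primer extension and capillary electrophoresis after RT-PCR. Cells were HepG2 transiently carrying chimeric NR-Gal4 constructs with GAL4-UAS reporters, treated for 24 h; activity scored upward from DMSO.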

[19] = target: Estrogen-related receptor gamma (Homo sapiens) (UniProt P62508); test: ATG_ERRg_TRANS: Attagene TRANS-FACTORIAL HepG2 Assay for human Estrogen-Related Receptor gamma (ERRg) (AID 2282977); details: HepG2 Attagene TRANS reporter, ERRg transactivation;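 also: hits increase reporter signal over DMSO so potencies reflect activators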
Chain of Estrogen-related receptor gamma (Homo sapiens) (P62508 whole entry, looked up, the tested form may be a part): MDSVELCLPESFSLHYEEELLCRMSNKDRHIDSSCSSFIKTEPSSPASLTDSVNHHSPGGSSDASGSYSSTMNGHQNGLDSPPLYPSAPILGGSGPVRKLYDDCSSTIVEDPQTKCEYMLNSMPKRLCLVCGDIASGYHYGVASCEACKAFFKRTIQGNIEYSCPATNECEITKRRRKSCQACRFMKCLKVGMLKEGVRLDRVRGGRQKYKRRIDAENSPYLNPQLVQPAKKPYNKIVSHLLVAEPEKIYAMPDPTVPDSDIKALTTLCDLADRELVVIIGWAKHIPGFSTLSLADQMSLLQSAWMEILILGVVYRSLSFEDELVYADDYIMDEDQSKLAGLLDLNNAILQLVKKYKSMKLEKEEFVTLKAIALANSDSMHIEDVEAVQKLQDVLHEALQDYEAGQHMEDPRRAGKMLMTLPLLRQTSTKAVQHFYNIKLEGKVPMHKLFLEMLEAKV
Outline: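 Transfect HepG2 with multiple GAL4-UAS reporter transcription units; dose chemicals 24 h; isolate RNA, reverse-transcribe with oligo(dT), PCR-amplify, label with 6-FAM, digest with HpaI; size fragments by capillary electrophoresis. DMSO serves as negative control.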

[20] = target: Bile acid receptor (Homo sapiens) (UniProt Q96RI1); test: ATG_FXR_TRANS: Attagene TRANS-FACTORIAL HepG2 Assay for Farnesoid X Receptor (FXR) (AID 2282979); details: HepG2 Attagene TRANS FXR-GAL4 reporter transcription;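 also: hits raise reporter mRNA above DMSO so AC50 marks FXR activation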
Outline: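 Transient transfection of HepG2 with multiplexed GAL4-UAS reporter units; exogenous FXR-GAL4 chimera. Dose 24 h → TriZol RNA → oligo(dT) RT → PCR, 6-FAM primer extension, HpaI cut → CE. Gain vs DMSO.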

Measured: AC50

CCCC1CCOC(C)S1 (stereo not given)
inactive: [1] | [2] | [3] | [4] | [5] | [6] | [7] | [8] | [9] | [10] | [11]

CC(=O)CCc1ccc(O)cc1
not listed: [14] | [15] | [16] | [17] | [18] | [19] | [20]
inactive: all other assays above

CC(=N[Si](C)(C)C)O[Si](C)(C)C
not listed: [9] | [13] | [16] | [17] | [18] | [19] | [20]
inactive: all other assays above

CC(=O)Oc1c(C)c(C)c2c(c1C)CC[C@@](C)(CCC[C@H](C)CCC[C@H](C)CCCC(C)C)O2
not listed: [8] | [9] | [13] | [14] | [18] | [19] | [20]
inactive: all other assays above

CC(C)CCCC(C)(C)O
inactive: [1] | [2] | [3] | [4] | [18] | [6] | [8] | [9] | [10] | [11]

CCCCCCCCCCCCCC(=O)OCC
not listed: [5] | [8] | [14] | [15] | [16] | [19] | [20]
inactive: all other assays above

CCCCCCCC(=O)N(C)C
not listed: [13] | [14] | [15] | [18] | [20]
inactive: all other assays above

CC(C)(C)c1ccc(S)cc1
inactive: [1] | [2] | [3] | [4] | [18] | [6] | [14] | [13] | [10] | [11]

NNC(=O)OCc1ccccc1
not listed: [9] | [12] | [14] | [18] | [19] | [20]
inactive: all other assays above

[Cl][Dy]([Cl])[Cl]
not listed: [10] | [13] | [14] | [16] | [17] | [18] | [19]
inactive: all other assays above

C=C1CC/C=C(\C)CC[C@@H]2[C@@H]1CC2(C)C
active: [5] 14.3 µM
not listed: [7] | [9] | [12] | [14] | [15] | [18]
inactive: all other assays above

CCCCCCC(O)CCOC(C)=O (stereo not given)
not listed: [7] | [10] | [12] | [14] | [17] | [18] | [19]
inactive: all other assays above

CCCCCCCCCO
not listed: [7] | [13] | [15] | [17] | [18]
inactive: all other assays above

CN(C)c1ccc(C=O)cc1
not listed: [7] | [9] | [17] | [18]
inactive: all other assays above

NCCN1CCNCC1
not listed: [5] | [8] | [9] | [14] | [15] | [16] | [19] | [20]
inactive: all other assays above

O=C(O)c1cccc(Cl)n1
inactive: [1] | [2] | [3] | [4] | [5] | [6] | [7] | [9] | [15] | [10] | [11]

CC/C=C\CCCCO
inactive: [1] | [2] | [3] | [4] | [5] | [6] | [7] | [15] | [10] | [17] | [11]

CC(=O)c1ccc2ccccc2c1
active: [5] 42.4 µM
not listed: [8] | [10] | [12] | [13] | [15] | [16] | [18] | [19]
inactive: all other assays above

CC(=O)C1C(=O)C=C(C)OC1=O (stereo not given)
inactive: [1] | [2] | [3] | [4] | [18] | [6] | [20] | [13] | [10] | [17] | [11]

CCCCCc1cccc(=O)o1
inactive: [1] | [2] | [3] | [4] | [5] | [6] | [7] | [12] | [10] | [11]
